From PubChem BioAssay AID1851 (National Center for Advancing Translational Sciences (NCATS), 2009)
In all, about 16,000 compounds went through this assay and about 5,800 (36%) were called active. Another 23% or so got no clear call; they are omitted. The list shows a part of the results. Values without a mark were called inactive. Calls follow the shape of the dose curve; as a rule, active = well fitted curve in the direction sought with a large enough effect; inconclusive = small, poorly fitted or top-dose-only effect, or effect the other way; inactive = no such curve, though single readings can be large or run the other way.

molecular target: Cytochrome P450 2C19 (Homo sapiens) (UniProt P33261); assay: Cytochrome panel assay with activity outcomes; details: recombinant CYP, pro-luciferin dealkylation, luminescence, p450-cyp2c19; series mostly up to 57.1 µM
Sequence (P33261 whole entry, looked up): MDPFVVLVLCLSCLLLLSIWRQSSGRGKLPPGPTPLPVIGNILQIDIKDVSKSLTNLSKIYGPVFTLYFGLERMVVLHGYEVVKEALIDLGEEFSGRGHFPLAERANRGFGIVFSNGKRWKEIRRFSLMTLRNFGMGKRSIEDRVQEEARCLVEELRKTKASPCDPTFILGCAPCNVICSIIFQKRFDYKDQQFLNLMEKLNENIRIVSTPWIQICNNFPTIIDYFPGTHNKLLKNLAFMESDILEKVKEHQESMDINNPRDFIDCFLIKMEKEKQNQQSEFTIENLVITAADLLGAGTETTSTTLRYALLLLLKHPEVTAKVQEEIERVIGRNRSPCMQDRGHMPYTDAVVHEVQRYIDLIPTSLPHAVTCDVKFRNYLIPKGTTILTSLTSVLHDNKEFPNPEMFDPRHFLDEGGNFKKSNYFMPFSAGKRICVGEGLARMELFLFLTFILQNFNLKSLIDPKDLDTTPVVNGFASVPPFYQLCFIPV
% is scaled to controls: 0 for no effect and ±100 for the full control effect.

SMILES	AC50	activity, negative = inhibition
Cc1onc(C(=O)/C=C/N(C)C)c1C(=O)Nc1nccs1	inactive	
NC/C=C\C(=O)O	inactive	
COc1ccc2c(c1)N(CC[C@H]1CCCCN1C)c1ccccc1S2		-12% [at 11.4 µM]
Cn1c(=O)n2n(c1=O)[C@H]1[C@H](O)[C@H]3O[C@@H]3/C(=N/OC[C@@H](O)COCc3ccco3)[C@@H]1CC2		-21.1% [at 11.4 µM]
O=C(N/N=C/c1cccc(F)c1)c1csc2c1CCCC2	7.08 µM (active)	
CCN1CCc2nc(NC(=O)c3ccc4c(c3)OCCO4)sc2C1	15.8 µM (active)	
CC(=O)OC[C@H]1O[C@@H](O/N=C(\C)CCC(=O)OC[C@@H]2O[C@H](C#Cc3ccccc3)C=C[C@@H]2Oc2ccc(C)cc2)[C@H](OC(C)=O)[C@@H](OC(C)=O)[C@H]1OC(C)=O		-18.3% [at 11.4 µM]
COc1ccc(-n2nc3cc(C)c(NC(=S)NC(=O)c4ccccc4C)cc3n2)cc1	inactive	
COc1ccc(S(=O)(=O)Nc2cccc(Cl)c2)cc1OC	0.631 µM (active)	
COc1cc2c(CCNC(C)=O)c[nH]c2cc1O	inactive	
Clc1ccc(CO[C@@H](Cn2ccnc2)c2ccc(Cl)cc2Cl)cc1	0.0631 µM (active)	
Cc1c(C)c2c(C)[nH]nc2oc1=O	17.8 µM (active)	
COC(=O)[C@H]1C[C@@H]1[C@H](NC(=O)OCc1ccccc1)c1ccccc1	3.16 µM (active)	
COc1cccc(-c2nc(NC3CCNCC3)c3ccccc3n2)c1	inactive	
O=C(c1ccncc1)N1CCC2(CCN(Cc3nccs3)CC2)CC1	inactive	
CCCCOc1ccc(CNn2c(C)nc3ccccc3c2=O)cc1	0.112 µM (active)	
O=C1N/C(=C\c2ccc(N3CCOCC3)c(F)c2)C(=O)N1Cc1ccccc1	14.1 µM (active)	
CCN(Cc1ccccc1)Cc1cccc([N+](=O)[O-])c1	5.62 µM (active)	
COCC(=O)N1CCC2(CCCN(c3cccc(-c4ccccc4)c3)C2)CC1	15.8 µM (active)	
O=C(O)[C@@H]1CCCN1Cc1ccc2c(c1)OCO2		14.1% [at 11.4 µM]
O=C1C(=O)c2ccccc2C(O)=C1C(CCc1ccccc1)C1=C(O)c2ccccc2C(=O)C1=O		21.7% [at 11.4 µM]
NCc1ccc(S(N)(=O)=O)cc1	inactive	
Cc1ccc(NC(=O)Nc2nc(-c3ccc(C)s3)cs2)cc1	6.31 µM (active)	
COC(=O)c1c(NC(C)=O)sc(Cc2ccccc2)c1C	4.47 µM (active)	
Clc1ccc(N2CCCCCC2)nn1	inactive	

SMILES	AC50	activity, negative = inhibition
CCOC(=O)COc1cc(OCC(=O)OCC)c2c(=O)cc(-c3ccccc3)oc2c1	14.1 µM (active)	
FC(F)(F)c1ccccc1-c1nc(NCc2cccnc2)c2ccccc2n1	3.98 µM (active)	
CC(=O)c1c(C(C)=O)c(C)n(NC(=O)c2ccccc2Cl)c1C	inactive	
CN1c2ccccc2C(C)(C)C12C=Nc1c(cc(N3CCOCC3)c3ccccc13)O2 (stereo not drawn)	3.55 µM (active)	
CN(C)Cc1ccccc1-c1cc(-n2ccnc2)ncn1	25.1 µM (active)	
FC(F)(F)c1ccccc1-n1ccnc1	inactive	
COC(=O)[C@@]1(Cc2ccc(OC)cc2)[C@H]2c3cc(C(=O)N4CCCC4)n(Cc4cc(F)cc5c4OCOC5)c3C[C@H]2CN1C(=O)c1ccccc1	7.94 µM (active)	
CCCCN(Cc1ccccc1)C(=O)c1cnc2n(c1=O)CCS2	inactive	
COc1ccccc1CNCC(O)(c1ccc(Cl)cc1)c1ccc(Cl)cc1	2.82 µM (active)	
CC(C)(CNC(=O)c1ccc([N+](=O)[O-])c(Cl)c1)CNC(=O)c1ccc([N+](=O)[O-])c(Cl)c1	2.24 µM (active)	
CCc1ccc(N(C(=O)c2snc(C(N)=O)c2N)C(C(=O)NCCC(C)C)c2c[nH]c3ccccc23)cc1 (stereo not drawn)	2.24 µM (active)	
CCOc1cc(/C=C2/NC(=O)N(CC(=O)Nc3cccc(C)c3)C2=O)ccc1OC	inactive	
O=S(=O)(O)c1ccc(-c2nnc(-c3ccccn3)nc2-c2ccc(S(=O)(=O)O)o2)o1		-6.8% [at 11.4 µM]
COc1ccc(OC)c(Nc2nc(-c3sc(NC(=O)c4ccccc4)nc3C)cs2)c1	6.31 µM (active)	
COc1cccc(/C=N/NC(=O)c2cccc([N+](=O)[O-])c2)c1OS(=O)(=O)c1ccc(C)cc1	4.47 µM (active)	
C[C@H](NCCC(c1ccccc1)c1ccccc1)c1ccccc1	5.01 µM (active)	
Clc1ccc(-c2csc(N3CCC(c4ccccc4)C3)n2)cc1 (stereo not drawn)	10 µM (active)	
Nc1nc(SCc2ccccc2Cl)cc(C(=O)O)n1		35% [at 11.4 µM]
O=c1c(-c2ccccc2)nc2cnc(Oc3cccc(Cl)c3)nc2n1C1CC1	inactive	
[N-]=[N+]=NC[C@@H]1O[C@@H](n2cnc3c(N)ncnc32)[C@@H]2O[C@@H]21		18.5% [at 11.4 µM]
CCc1cccc2c(C=C(C#N)C#N)cn(CC(=O)N3CCCC3)c12	inactive	
CCOC(=O)c1sc(NC(=O)CSc2nc(C)cc(C)c2C#N)c(C#N)c1C	5.62 µM (active)	
O=S(=O)(N/N=C\C=C\c1ccccc1)c1ccc(Br)cc1	2 µM (active)	
COC(=O)N1CCC2(CCN(C(=O)NC(C)C)CC2)CC1	inactive	
COc1ccccc1-c1cc(NCc2cnc(C)cn2)ncn1	15.8 µM (active)	

SMILES	AC50	activity, negative = inhibition
O=C(Cc1ccc(Br)cc1)OCC(=O)c1ccc2c(c1)OCCO2	15.8 µM (active)	
O=C(O)CC[C@]1(C(=O)O)CCC(=O)c2ccccc21		22.5% [at 11.4 µM]
c1ccc(CNc2ncncc2-c2ccoc2)cc1	10 µM (active)	
O=C1[C@H]2[C@H]3[C@H](O)[C@H](O)C/C(=N/OCc4ccccc4)[C@@H]3CC[C@@H]2C(=O)N1C[C@@H]1CCCO1		-0.01% [at 11.4 µM]
COc1ccc(COc2ccsc2C(=O)Nc2ccc(Cl)c(Cl)c2)cc1	7.94 µM (active)	
Cc1nc(S(=O)(=O)c2cccc(Cl)c2)nc2c1CCC2	15.8 µM (active)	
Cc1sc(NC(=O)C(C)C)c(C(=O)Nc2ccccc2)c1C	3.55 µM (active)	
COc1ccc(/C=C(/C#N)C(=O)Nc2cc(C)ccc2C)cc1C(=O)O	inactive	
Cc1ccc(SCCNC(=S)Nc2ccc(C)c(C)c2)cc1	3.16 µM (active)	
O=c1c2cc(Br)ccc2[nH]c(=S)n1Cc1cccnc1	1.58 µM (active)	
CCOC(=O)C1=C[C@@]2(CC)CCCN3CCc4c(n1c1ccccc41)[C@H]32	inactive	
CC(C)CC(c1nnnn1C(C)C)N1CCN(c2ccccc2)CC1 (stereo not drawn)	5.01 µM (active)	
CCc1cc2c(nc1CC)CCN(CC/C(C)=N/O[C@@H](C)c1cc(-c3c(C)cc(C)cc3C)no1)C2		-42.9% [at 11.4 µM]
Cn1c(=S)c2[nH]c(SCc3cccnc3)nc2n(C)c1=O		23.1% [at 11.4 µM]
CN(C)CCCN1c2ccc3ccccc3c2Sc2cccc(Cl)c21	5.01 µM (active)	
N#C/C(=C\c1ccc(O)c(O)c1)C(=O)OCCc1cccs1	6.31 µM (active)	
CCCN1C[C@H](CSC)C[C@H]2c3cccc4[nH]cc(c34)C[C@@H]21		-6.92% [at 25.6 µM]
O=C(Cn1c(C(F)(F)F)nc2ccccc21)c1ccccc1	3.98 µM (active)	
Cc1cccc(-c2nnc(SCc3ccccc3)o2)c1	11.2 µM (active)	
O=S1(=O)OC(c2ccc(O)cc2)(c2ccc(O)cc2)c2ccccc21		28.4% [at 11.4 µM]
Clc1ccc(COn2c(-c3ccccc3)nc3ccccc32)cc1	0.141 µM (active)	
Cc1cccc(NC(=O)CCCN2C(=O)c3cccc4cccc(c34)C2=O)c1	14.1 µM (active)	
Cc1nn(CC(=O)NCc2ccccc2)c(C)c1[N+](=O)[O-]	inactive	
CC(C)[C@H]1C(=O)C(C(N)=O)=C(O)[C@]2(O)C(=O)C3=C(O)c4c(O)ccc(N(C)C)c4C[C@H]3C[C@@H]12	inactive	
CCOC(=O)C1=C(C)NC(C)=C(C(=O)OC)[C@H]1c1cccc([N+](=O)[O-])c1	0.251 µM (active)	

SMILES	AC50	activity, negative = inhibition
Oc1cc(O)c2c(c1)O[C@H](c1ccc(O)c(O)c1)[C@@H](O)[C@@H]2c1c(O)cc(O)c2c1O[C@@H](c1ccc(O)c(O)c1)[C@H](O)C2		-23.6% [at 11.4 µM]
CCC(C)NC(=O)c1c(C)cc(=O)oc1C (stereo not drawn)	inactive	
Fc1ccc(Nc2ncncc2-c2ccoc2)cc1	inactive	
CC1=NS(=O)(=O)c2cc(Cl)ccc2N1	inactive	
O=S(=O)(c1ccccc1)N1CCC2(CCN(Cc3ccccc3)CC2)CC1	inactive	
CCOC(=O)CSc1cc(CS(=O)c2ccc(Cl)cc2)nc(-c2ccccc2)n1 (stereo not drawn)	0.126 µM (active)	
O=C1C(Cc2ccccc2)C(c2ccccc2)N1c1ccccc1 (stereo not drawn)	1.26 µM (active)	
COc1cc2nc(N(C)CCCNC(=O)[C@@H]3CCCO3)nc(N)c2cc1OC		-17.6% [at 25.6 µM]
COc1ccc(NC(=O)N2CC[C@@]3(CCCN(C(C)=O)C3)C2)cc1	inactive	
CNc1ccc(Br)cc(C(=O)/C=C/c2ccc3c(c2)OCO3)c1=O	1.78 µM (active)	
CCCCc1ccc2nc(NC(=O)OC)[nH]c2c1		-17.4% [at 25.6 µM]
Cc1cc(C)c(NC(=O)C(C)Sc2nnc(-c3ccco3)n2-c2ccccc2)c(C)c1 (stereo not drawn)	1.78 µM (active)	
Cc1cc(=O)[nH]c2c1c(C)nn2C1CCOC(C)(C)C1 (stereo not drawn)	inactive	
O=S(=O)(c1ccccc1)N1CCC2(CCCN(Cc3ccncc3)C2)CC1	0.316 µM (active)	
CN(C)c1ccc(-c2nccc(NCc3ccccc3)n2)cc1	25.1 µM (active)	
COC(=O)c1ccc(NC(=S)N2CCN(Cc3cccc(C)c3)CC2)cc1	4.47 µM (active)	
CCC1C(=O)OCC1Cc1cncn1C (stereo not drawn)	7.94 µM (active)	
Cc1ccc(C(=O)N2C3C=CC(C3)C2(C(F)(F)F)C(F)(F)F)cc1 (stereo not drawn)	15.8 µM (active)	
COc1ccc(-c2ccc(/C=C3\C(=O)N(c4ccccc4)N=C3c3ccccc3)o2)c([N+](=O)[O-])c1	2.51 µM (active)	
CN(C)Cc1ccccc1-c1cncnc1NCc1cccs1	inactive	
CNc1ncnc2c1ncn2[C@H]1C[C@@H](OP(=O)(O)O)[C@H](COP(=O)(O)O)O1	inactive	
O=c1c(-c2ccccc2)nc2cnc(N3CCOCC3)nc2n1C1CC1	inactive	
COc1ccc(-n2c(=O)c(-c3cc(F)cc(F)c3)nc3cnc(N4CCNCC4)nc32)cc1	inactive	
